# Measurements published in PubChem BioAssay (NCATS).
# Where “and” joins values, the source holds several entries; their conditions need not be identical. Identical values can stand only once. Unmarked numbers belong to inactive results. Records with an inconclusive call do not appear. A call without a number means that no potency is given here. Calls of active or inactive are those of the source. The call rests on the fitted dose curve; in most records, active means well fitted curve in the direction sought with a large enough effect; inconclusive means small, poorly fitted or top-dose-only effect, or another doubt; inactive means no such curve, though single readings can be large; an effect the other way counts as inactive or inconclusive.
# Experiments:
# [1] = system: Zika virus NS2B-NS3 protease (linked construct); assay: Primary screen NINDS Rhodamine qHTS for Zika virus inhibitors (AID 1347160); further: nearly all actives have a fitted effect of over 55% in size
# Procedure, shortened: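 Each compound, titrated, sat 15 min with 25 nM linked protease before 1.5 microM Rhodamine110 substrate went in. Fluorescence gain over the next 15 min, in pH 8.0 Tris with Tween 20, gave Hill-fitted curves.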
# [2] = target: Calcium and integrin-binding protein 1 (Homo sapiens) (UniProt Q99828); assay: Primary qHTS for Identification of Calcium Integrin Binding Protein 1 (CIB1) Competitor (AID 1508620);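 further: GST tagged CIB1 binding a fluorescein labelled alphaIIb integrin peptide tracer; top concentration of the series differs between compounds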
# Calcium and integrin-binding protein 1 (Homo sapiens), sequence (Q99828 whole entry, looked up): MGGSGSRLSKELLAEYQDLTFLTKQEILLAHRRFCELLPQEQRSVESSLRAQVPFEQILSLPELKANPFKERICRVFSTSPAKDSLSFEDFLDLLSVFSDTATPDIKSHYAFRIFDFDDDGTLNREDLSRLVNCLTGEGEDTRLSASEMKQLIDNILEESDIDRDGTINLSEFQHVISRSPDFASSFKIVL
# Procedure, shortened: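 Fluorescence polarization competition: CIB1-GST (1 uM final) preincubated with compound 15 min at room temperature, then FITC-labeled alphaIIb peptide (100 nM final) added for another 15 min. Polarization read at Ex 480/Em 540.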
# [3] = Primary qHTS for inhibitors of nuclear receptor binding SET domain protein 2 (NSD2) in an isogenic RCH-ACV NSD2 p.E1099K mutant (9B) (AID 1645876); further: potency means the concentration at half of the fitted maximal effect; nearly all actives have a fitted effect of over 70% in size
# [4] = Primary qHTS for inhibitors of nuclear receptor binding SET domain protein 2 (NSD2) in an RCH-ACV wild type WT cells (2C) (AID 1645877); further: nearly all actives have a fitted effect of over 70% in size; further: potency means the concentration at half of the fitted maximal effect
# [5] = target: Phospholipid hydroperoxide glutathione peroxidase GPX4 (Homo sapiens) (UniProt P36969); assay: Primary qHTS Assay for Inhibitors of Recombinant Selenoprotein Glutathione Peroxidase 4 (GPX4) (AID 1845192); settings: outcome: dose series up to 50 µM unless noted; further: nearly all actives have a fitted effect of over 65% in size
# Phospholipid hydroperoxide glutathione peroxidase GPX4 (Homo sapiens), sequence (P36969 whole entry, looked up): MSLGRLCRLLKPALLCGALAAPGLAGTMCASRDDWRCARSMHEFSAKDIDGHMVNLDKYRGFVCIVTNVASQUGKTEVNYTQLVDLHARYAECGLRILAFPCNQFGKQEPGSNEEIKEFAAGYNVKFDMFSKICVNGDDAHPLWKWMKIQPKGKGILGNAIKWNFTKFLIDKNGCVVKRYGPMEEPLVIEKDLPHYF
# Procedure, shortened: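 qHTS, GR-coupled: GPX4 200 nM + cpd 30 min RT → GSH 1 mM, NADPH 0.5 mM, GR 100 nM → CHP 0.5 mM start; fluor 340/450 at t0 and t15 min; no-enzyme wells as control.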
# [6] = target: Luciferin 4-monooxygenase (Photinus pyralis) (UniProt P08659); assay: Primary firefly luciferase (FLuc) qHTS assay for identification of artifact compounds. (AID 1845220); further: nearly all actives have a fitted effect of over 60% in size; further: potency means the concentration at half of the fitted maximal effect
# Procedure, shortened: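 qHTS, 15 min compound preincubation with substrate (10 uM luciferin, 10 uM ATP) at RT, then 10 nM FLuc; 5 min; luminescence; % inhibition vs no-enzyme/DMSO controls, 4-parameter Hill fit.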
# [7] = Primary fluorescence-based thiol-reactive (MSTI) qHTS assay for identification of artifact compounds. (AID 1845221); further: nearly all actives have a fitted effect of over 65% in size; further: potency means the concentration at half of the fitted maximal effect
# Procedure, shortened: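 First, 4 uM MSTI in 2% DMSO/PBS pH 7.4 was dispensed; next, compounds were added; then plates sat 1 h at room temperature without light. Finally, emission at 598 nm was recorded.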
# HeLa = assay: Primary qHTS to identify gynecologic anti-cancer compounds using libraries of approved drugs and bioactive compounds (AID 1345084); settings: Gynecologic cancer cell panel viability, ATPlite luminescence, 48 h; series mostly up to 57.5 µM; further: nearly all actives have a fitted effect of over 55% in size; further: potency means the concentration at half of the fitted maximal effect
# Procedure, shortened: (§1)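 48 h compound exposure at 37 C, 5% CO2; five-point qHTS. ATPlite luminescence readout of cell ATP.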
# Hek293T = assay: as above; settings: Gynecologic cancer cell panel viability, ATPlite luminescence, 48 h, control line for the selectivity index; series mostly up to 57.5 µM
# Procedure, shortened: as §1
# JEG-3 = assay: as above; settings: Gynecologic cancer cell panel viability, ATPlite luminescence, 48 h; series mostly up to 57.5 µM
# Procedure, shortened: as §1
# OV90 = assay: as above; settings: Gynecologic cancer cell panel viability, ATPlite luminescence, 48 h; series mostly up to 57.5 µM
# Procedure, shortened: as §1
# Tov-21-G = assay: as above; settings: Gynecologic cancer cell panel viability, ATPlite luminescence, 48 h; series mostly up to 57.5 µM
# Procedure, shortened: as §1
# Tov112D = assay: as above; settings: Gynecologic cancer cell panel viability, ATPlite luminescence, 48 h; series mostly up to 57.5 µM
# Procedure, shortened: as §1
# [8] = target: Glutathione peroxidase 1 (Homo sapiens) (UniProt P07203); assay: Primary qHTS Assay for Inhibitors of Recombinant Selenoprotein Glutathione Peroxidase 1 (GPX1) (AID 1845191); further: nearly all actives have a fitted effect of over 65% in size
# Glutathione peroxidase 1 (Homo sapiens), sequence (P07203 whole entry, looked up): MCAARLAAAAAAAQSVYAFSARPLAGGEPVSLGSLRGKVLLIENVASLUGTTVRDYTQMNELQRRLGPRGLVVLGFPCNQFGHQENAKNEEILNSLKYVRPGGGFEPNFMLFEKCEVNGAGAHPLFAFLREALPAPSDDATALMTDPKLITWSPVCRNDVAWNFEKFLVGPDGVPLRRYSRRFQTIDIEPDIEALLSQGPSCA
# Procedure, shortened: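 GPX1 10 nM, GR 100 nM, GSH 1 mM, NADPH 0.5 mM, CHP 0.5 mM (final). 30-min cpd preincubation, RT. Ex340/Em450 read t=0, t=15 min.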
# [9] = system: Nanoluciferase (engineered Oplophorus gracilirostris luciferase); assay: Primary Nanoluciferase (NLuc) qHTS assay for identification of artifact compounds. (AID 1845222)
# Procedure, shortened: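 Luminescence read-out of secreted NLuc in S16 cell conditioned medium (1:55); compounds tested with 15 min RT preincubation, then Nano-Glo substrate 1:100, 5 min. % inhibition vs no-enzyme and DMSO controls, 4-parameter Hill fit.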
# [10] = Primary redox qHTS assay for identification of artifact compounds. (AID 1845223)
# Procedure, shortened: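 Redox-cycling detection via DTT (250 uM final) oxidation coupled to Amplex Red (25 uM)/HRP (250 mU/mL) in HBSS. 15 min preincubation plus 30 min after DTT, room temperature. Ex/Em 525/598 nm; 4-parameter Hill fit against DMSO and 10 uM DA3003.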
# C33A = assay: Primary qHTS to identify gynecologic anti-cancer compounds using libraries of approved drugs and bioactive compounds (AID 1345084); settings: Gynecologic cancer cell panel viability, ATPlite luminescence, 48 h; series mostly up to 57.5 µM; further: nearly all actives have a fitted effect of over 55% in size; further: potency means the concentration at half of the fitted maximal effect
# Procedure, shortened: as §1
# CASKI = assay: as above; settings: Gynecologic cancer cell panel viability, ATPlite luminescence, 48 h; series mostly up to 57.5 µM
# Procedure, shortened: as §1
# Es-2 = assay: as above; settings: Gynecologic cancer cell panel viability, ATPlite luminescence, 48 h; series mostly up to 57.5 µM
# Procedure, shortened: as §1
# PA-1 = assay: as above; settings: Gynecologic cancer cell panel viability, ATPlite luminescence, 48 h; series mostly up to 57.5 µM
# Procedure, shortened: as §1
Structure (SMILES),Potency [1],outcome [2],Potency [3],Potency [4],Potency [5],Potency [6],Potency [7],Potency (HeLa),Potency (Hek293T),Potency (JEG-3),Potency (OV90),Potency (Tov-21-G),Potency (Tov112D),Potency [8],Potency [9],Potency [10],Potency (C33A),Potency (CASKI),Potency (Es-2),Potency (PA-1)
CC(=O)C1=C(O)C2c3c[nH]c4cccc(c34)CC2C(C)(C)N(C)C1=O (stereo not drawn),inactive,inactive,18.3 µM (active),14.5 µM (active),inactive,inactive,3.36 µM (active),inactive,inactive,inactive,inactive,inactive,inactive,–,–,–,–,–,–,–
CCS(=O)(=O)N(Cc1cccnc1)c1cccc(-c2ccc(C#N)cc2)c1,inactive,inactive,16.3 µM (active),20.5 µM (active),inactive,inactive,inactive,inactive,inactive,inactive,–,–,inactive,inactive,inactive,inactive,inactive,inactive,inactive,inactive
Cc1ccc(CCCO)c(NCc2ccc3nc(NCCCN4CCOCC4)n(Cc4nc(C)ccc4O)c3c2)c1,inactive,inactive,12.9 µM (active),11.5 µM (active),inactive,–,–,inactive,inactive,inactive,–,inactive,inactive,inactive,inactive,–,inactive,inactive,inactive,–
O=c1c(-n2ccnn2)c[nH]n1-c1cc(N2CCOCC2)ncn1,–,inactive,20.9 µM (active),20.9 µM (active),inactive,–,–,–,–,–,–,–,–,inactive,–,–,–,–,–,–
C=C1C(=O)O[C@@H]2CC(C)=C([C@@H](C)CCCO)[C@@H](OC(=O)C(C)C)[C@H]12,–,inactive,14.2 µM (active),14.2 µM (active),inactive,–,14.7 µM (active),inactive,–,inactive,inactive,–,–,inactive,–,–,inactive,–,inactive,–
CC(C)(C)c1ccc(-c2nc3ccccc3[nH]2)cc1,–,inactive,8.93 µM (active),6.32 µM (active),inactive,–,inactive,2.24 µM (active),2.24 µM (active),1.78 µM (active),1.41 µM (active),1.41 µM (active),3.98 µM (active),inactive,inactive,inactive,1.26 µM (active),1.12 µM (active),1.58 µM (active),1 µM (active)
COc1cc(-c2cc(-c3ccc(N4CCNCC4)cc3)cnc2C)cc(OC)c1OC,inactive,inactive,9.34 µM (active),7.42 µM (active),inactive,inactive,inactive,inactive,inactive,inactive,–,inactive,inactive,inactive,inactive,–,inactive,inactive,inactive,inactive
CC(=O)N[C@@H](CC(=O)O)C(=O)N[C@@H](CCC(=O)O)C(=O)N[C@H](C(=O)N[C@@H](CC(=O)O)C(=O)Nc1ccc2c(C)cc(=O)oc2c1)C(C)C,inactive,–,5.78 µM (active),5.15 µM (active),inactive,inactive,–,inactive,inactive,inactive,inactive,–,inactive,inactive,inactive,–,–,–,–,–
C=C(C)C(=O)O[C@H]1[C@H]2C(=C)C(=O)O[C@@H]2C[C@@H](C)/C=C\C(=O)[C@](C)(O)[C@@H]1OC(C)=O,inactive,inactive,–,inactive,inactive,inactive,–,–,–,10 µM (active),–,7.94 µM (active),–,inactive,–,–,11.2 µM (active),–,11.2 µM (active),10 µM (active)
C=CC(=O)Nc1cc(Nc2nccc(-c3cn(C)c4ccccc34)n2)c(OC)cc1N(C)CCN(C)C,inactive,inactive,3.32 µM (active),2.95 µM (active),inactive,inactive,–,–,–,–,–,–,–,inactive,inactive,–,–,14.1 µM (active),–,25.1 µM (active)
O=C(NC(NC(=S)Nc1ccc(F)c([N+](=O)[O-])c1)C(Cl)(Cl)Cl)C(c1ccccc1)c1ccccc1 (stereo not drawn),inactive,inactive,5.41 µM (active) and 16.4 µM (active),20.6 µM (active),inactive,–,–,inactive,inactive,inactive,inactive,inactive,inactive,inactive,inactive,inactive,–,inactive,inactive,inactive
COc1cc(O)c(C(=O)CCc2ccc(O)cc2)c(O[C@@H]2O[C@H](CO)[C@@H](O)[C@H](O)[C@H]2O)c1,–,inactive,–,–,inactive,–,9.22 µM (active),inactive,–,inactive,inactive,inactive,inactive,inactive,inactive,–,inactive,inactive,–,–
CC(C)[C@@H](C)/C=C/[C@@H](C)[C@H]1CC[C@H]2C3=CC=C4C[C@@H](O)CC[C@]4(C)C3=CC[C@]12C,inactive,inactive,–,–,inactive,–,inactive,inactive,inactive,inactive,inactive,inactive,inactive,inactive,inactive,–,inactive,inactive,inactive,inactive
Oc1ccc(Nc2nc(-c3ccc(Cl)cc3)cs2)cc1,inactive,inactive,6.61 µM (active),6.61 µM (active),inactive,4.78 µM (active),1.5 µM (active),–,inactive,inactive,inactive,inactive,–,inactive,inactive,inactive,–,inactive,inactive,–
CCN(CCCOc1ccc2c(Nc3cc(CC(=O)Nc4cccc(F)c4)[nH]n3)ncnc2c1)CCOP(=O)(O)O,inactive,inactive,5.9 µM (active),32.5 nM (active) and 37.2 nM (active),inactive,inactive,inactive,inactive,inactive,inactive,inactive,–,–,inactive,–,–,inactive,–,inactive,–
CCCCn1ccc(N2CCC(c3ccccc3)CC2)c(Cl)c1=O,–,inactive,23 µM (active),18.3 µM (active),inactive,–,inactive,–,31.6 µM (active),–,–,28.2 µM (active),–,inactive,inactive,inactive,–,–,28.2 µM (active),25.1 µM (active)
